PubChem BioAssay AID1159580 (chemical genetic matrix, 2015)
Values joined by “and” are separate entries in the source; they are usually repeats but may differ in a detail not shown here. Equal values may be shown once. Among all 5,500 compounds or so, about 2,000 (36%) were called active. Another 18% or so got no clear call; they are omitted. No stated cut-off is given here; in the data, active means normalized growth mostly below about 0.91 (no sharp cut-off); inconclusive means no clear call, values can overlap the other calls; inactive means mostly above about 0.92. The list shows a part of the results.

Test: chemical genetic growth profiling, strain panel (AID 1159580);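 further: tested at 20 µM; growth read once vehicle control cultures reached saturation at 30 °C; 1 = growth at the plate median or of vehicle wells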
Conditions: S. cerevisiae deletion strains, growth OD

Measured: normalized growth

O=NN(CCCl)C(=O)NCCCl
inactive: locus YAL021C, strain ccr4, stronger effect = lower value 0.923 | locus YAL026C, strain drs2, stronger effect = lower value 0.955 | locus YAL030W, strain snc1, stronger effect = lower value 0.958 | locus YAL040C, strain CLN3, stronger effect = lower value 0.974 | locus YBL061C, strain skt5, stronger effect = lower value 0.942 | locus YBR009C, strain hhf1, stronger effect = lower value 0.912 | locus YBR021W, strain FUR4, stronger effect = lower value 0.954 | locus YBR023C, strain chs3, stronger effect = lower value 0.942 | locus YBR171W, strain sec66, stronger effect = lower value 0.92 | locus YBR229C, strain ROT2, stronger effect = lower value 0.986 | locus YCL029C, strain bik1, stronger effect = lower value 0.995 | locus YCL069W, strain vba3, stronger effect = lower value 0.962 | locus YCR088W, strain abp1, stronger effect = lower value 0.958 | locus YDL005C, strain med2, stronger effect = lower value 0.958 | locus YDL035C, strain GPR1, stronger effect = lower value 0.909 | locus YDL040C, strain nat1, stronger effect = lower value 0.959 | locus YDL074C, strain BRE1, stronger effect = lower value 0.93 | locus YDL101C, strain DUN1, stronger effect = lower value 0.964 | locus YDL134C, strain PPH21, stronger effect = lower value 0.979 | locus YDL185W, strain tfp1, stronger effect = lower value 0.98 | locus YDL192W, strain arf1, stronger effect = lower value 0.976 | locus YDR001C, strain nth1, stronger effect = lower value 0.96 | locus YDR069C, strain doa4, stronger effect = lower value 0.95 | locus YDR101C, strain arx1, stronger effect = lower value 0.994 | locus YDR137W, strain rgp1, stronger effect = lower value 0.943 | locus YDR150W, strain NUM1, stronger effect = lower value 1.01 and 0.989 | locus YDR162C, strain NBP2, stronger effect = lower value 0.988 | locus YDR195W, strain ref2 0.997 | locus YDR297W, strain sur2, stronger effect = lower value 0.965 | locus YDR318W, strain mcm21, stronger effect = lower value 0.966 | locus YDR335W, strain msn5, stronger effect = lower value 0.96 | locus YDR388W, stronger effect = lower value 0.983 | locus YEL037C, strain rad23, stronger effect = lower value 0.94 | locus YEL061C, strain CIN8 (second series), stronger effect = lower value 0.952 | locus YEL061C, strain CIN8, stronger effect = lower value 1.04 | locus YER002W, strain NOP16, stronger effect = lower value 1.02 | locus YER110C, stronger effect = lower value 0.986 | locus YER111C, strain swi4, stronger effect = lower value 0.958 | locus YER155C, strain BEM2, stronger effect = lower value 1 | locus YER167W, strain BCK2, stronger effect = lower value 1.02 | locus YGL086W, strain mad1, stronger effect = lower value 0.956 | locus YGL167C, strain pmr1, stronger effect = lower value 0.959 | locus YGL173C, strain kem1, stronger effect = lower value 0.922 | locus YGL227W, strain vid30, stronger effect = lower value 0.925 | locus YGL248W, strain PDE1, stronger effect = lower value 0.943 | locus YGL253W, strain hxk2, stronger effect = lower value 0.985 | locus YGR078C, strain PAC10, stronger effect = lower value 0.991 | locus YGR229C, strain SMI1, stronger effect = lower value 0.823 | locus YGR252W, strain gcn5, stronger effect = lower value 0.777 | locus YHR027C, strain rpn1, stronger effect = lower value 0.948 | locus YHR079C, strain IRE1 (second series), stronger effect = lower value 0.988 | locus YHR094C, strain hxt1, stronger effect = lower value 0.994 | locus YHR129C, strain ARP1, stronger effect = lower value 0.991 | locus YHR200W, strain rpn10, stronger effect = lower value 0.958 | locus YIL066C, strain RNR3, stronger effect = lower value 0.994 | locus YIL073C, strain SPO22, stronger effect = lower value 0.928 | locus YIR030C, strain dcg1, stronger effect = lower value 0.991 | locus YJL092W, strain hpr5, stronger effect = lower value 0.922 | locus YJL095W, strain BCK1 (second series), stronger effect = lower value 0.963 | locus YJL115W, strain asf1, stronger effect = lower value 0.923 | locus YJL134W, strain LCB3, stronger effect = lower value 0.997 | locus YJL154C, strain vps35, stronger effect = lower value 0.975 | locus YJL166W, strain qcr8, stronger effect = lower value 0.923 | locus YJL168C, strain set2, stronger effect = lower value 1 | locus YJL187C, strain SWE1 (second series), stronger effect = lower value 1 | locus YJL187C, strain SWE1, stronger effect = lower value 0.944
1.03 (inactive) and 0.315 (active): locus YHR030C, strain SLT2, stronger effect = lower value
0.928 (inactive) and 0.341 (active): locus YJL095W, strain BCK1, stronger effect = lower value
active: locus YBR231C, strain swc5, stronger effect = lower value 0.604 | locus YBR279W, strain paf1, stronger effect = lower value 0.929 | locus YCL011C, strain gbp2, stronger effect = lower value 0.902 | locus YCL016C, strain dcc1, stronger effect = lower value 0.847 | locus YCL061C, strain MRC1, stronger effect = lower value 0.916 | locus YDR159W, strain sac3, stronger effect = lower value 0.855 | locus YDR334W, strain swr1, stronger effect = lower value 0.876 | locus YDR392W, strain spt3, stronger effect = lower value 0.562 | locus YDR502C, strain sam2, stronger effect = lower value 0.881 | locus YEL003W, strain gim4, stronger effect = lower value 0.803 | locus YER015W, strain faa2, stronger effect = lower value 0.899 | locus YER016W, strain bim1, stronger effect = lower value 0.875 | locus YER155C, strain BEM2 (second series), stronger effect = lower value 0.583 | locus YFR010W, strain ubp6, stronger effect = lower value 0.836 | locus YGL078C, strain dbp3, stronger effect = lower value 0.912 | locus YGL240W, strain doc1, stronger effect = lower value 0.682 | locus YGR135W, strain pre9, stronger effect = lower value 0.846 | locus YHR013C, strain ard1, stronger effect = lower value 0.64 | locus YHR079C, strain IRE1, stronger effect = lower value 0.298 | locus YHR142W, strain chs7, stronger effect = lower value 0.87 | locus YIL125W, strain kgd1, stronger effect = lower value 0.926 | locus YJL129C, strain trk1, stronger effect = lower value 0.759 | locus YJL164C, strain tpk1, stronger effect = lower value 0.878 | locus YJR043C, strain POL32, stronger effect = lower value 0.74
